Screening data as filed in PubChem BioAssay.
CYP2C9 inh – human CYP2C9 inhibition. P11712. CYP2C9 Supersomes, luciferin-H conversion, luminescence. inhibition, % at 5 µM. 96,000 compounds, 20% hits;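 active means blocking of liver enzyme CYP2C9 beyond about 50% at 5 µM, limit read from the data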
Target sequence (P11712 whole entry, looked up): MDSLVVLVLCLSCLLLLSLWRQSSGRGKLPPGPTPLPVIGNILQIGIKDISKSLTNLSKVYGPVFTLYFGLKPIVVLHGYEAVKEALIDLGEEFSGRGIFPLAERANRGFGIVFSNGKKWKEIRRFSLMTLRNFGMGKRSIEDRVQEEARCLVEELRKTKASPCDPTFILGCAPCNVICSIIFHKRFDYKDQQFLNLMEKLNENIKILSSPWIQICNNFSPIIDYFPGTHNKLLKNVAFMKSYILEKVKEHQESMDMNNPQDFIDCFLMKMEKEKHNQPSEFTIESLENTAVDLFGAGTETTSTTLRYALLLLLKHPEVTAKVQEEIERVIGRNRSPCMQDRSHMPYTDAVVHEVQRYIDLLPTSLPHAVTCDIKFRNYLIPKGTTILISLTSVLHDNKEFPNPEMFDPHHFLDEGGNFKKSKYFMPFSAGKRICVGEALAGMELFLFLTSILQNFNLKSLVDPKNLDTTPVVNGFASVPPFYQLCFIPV
PLAP activator – activators of human placental alkaline phosphatase. purified PLAP enzyme, luminescent substrate read-out; active compounds read high. activation fold at 20 µM. 96,000 compounds, 1.2% hits. AID 696; in the data active means activation fold above about 2
CYP2C9 act – increases human cytochrome P450 2C9 activity | recombinant CYP2C9, luciferin-H conversion, luminescence; active compounds read high; factor 1 = untreated enzyme, 0 = blocked | activation factor at 5 µM | 96,000 compounds, 1.4% hits;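 active means activation factor of 2 or more for CYP2C9 at a 5 µM dose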;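 further: 0 = sulfaphenazole-blocked wells and 1 = vehicle-only wells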
CYP2C19 inhib – blocks human cytochrome P450 2C19 | P33261 | CYP2C19 Supersomes, luciferin-H EGE luminescence, 30 min | inhibition, % at 5 µM | 96,000 compounds, 21% hits | AID 778;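 active means CYP2C19 inhibition above a set limit at 5 µM in the primary screen, cut at about 50% in these data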;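 further: plate controls were negative control wells for no effect and 2.5 mM tranylcypromine positive control for full effect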
CYP2C19 act – activators of human cytochrome P450 2C19 | P33261 | recombinant CYP2C19, luciferin-H EGE luminescence; active compounds read high; 0 = fully inhibited enzyme, 1 = untreated enzyme | activation factor at 5 µM | 96,000 tested, under 10 active | AID 1025;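 active means activation factor of at least 2 at 5 µM in the primary screen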;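 further: 0 = wells with 2.5 mM tranylcypromine and 1 = vehicle-only wells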
* marks the source's active call; other numbers are inactive results. Sampled rows, rich in hits. Any-hit rate of the full collection: about 31%.

SMILES	CYP2C9 inh	PLAP activator	CYP2C9 act	CYP2C19 inhib	CYP2C19 act
CCC(=O)c1ccc(OCC(O)CN2CCN(C(c3ccccc3)c3ccccc3)CC2)cc1 (centres undefined)	67*	1.2	0.3	46	0.5
CC(C)c1ccc(NC(=O)COc2ccc(S(=O)(=O)N3CCOCC3)cc2)cc1	38	0.9	0.6	-18	1.2
O=C(c1cc(-c2ccc(O)cc2)on1)N1CCc2ccccc2C1	5	1.3	1	82*	0.2
CCNC(=O)c1ccccc1NC(=O)c1cccc(S(=O)(=O)N2CCC(C)CC2)c1	68*	0.9	0.3	59*	0.4
Cc1cc(C(=O)NCCCn2ccnc2)sc1-c1ccccc1	89*	1.1	0.1	97*	0
COC(=O)CC/C(O)=C1\C(=O)CC(C)(C)CC1=Nc1ccccc1OC	14	1.1	0.9	32	0.7
CCN(CC)CC(O)Cn1c2ccccc2c2ccccc21 (centres undefined)	1	0.8	1	9	0.9
N=c1n(CCN2CCOCC2)c2ccccc2n1Cc1ccccc1Br	0	1.4	1	0	1
CC1/C(=N/O)CC(c2ccccc2)NC1c1ccccc1 (centres undefined)	51*	0.8	0.5	70*	0.3
O=C(NC1CCCCC1)C(c1ccc2ncccc2c1)N(Cc1cccs1)C(=O)c1cccs1 (centres undefined)	59*	1.6	0.4	60*	0.4
CCCOc1ccc(C(=O)CCC(=O)OCC(=O)Nc2cc(C)on2)cc1	-2	0.9	1	1	1
O=C1c2ccccc2C(Nc2ccc3c(c2)OCCO3)N1Cc1ccccc1 (centres undefined)	98*	1.3	0	99*	0
Cc1ccccc1CSc1nnc(-c2ccco2)n1Cc1ccco1	10	1	0.9	66*	0.3
O=C(NC1CCCC1)C1CCCN(S(=O)(=O)c2ccc(-n3cnnn3)cc2)C1 (centres undefined)	7	1	0.9	-14	1.1
CC(=O)Nc1c(O)n(C)c2ccccc12	1	0.9	1	5	0.9
Cc1ccc2c(c1)c1c3n2CCN(C(=O)Cn2c(-c4ccccc4)noc2=O)C3CCC1 (centres undefined)	50*	1.4	0.5	9	0.9
Cc1ccc(-c2nc(-c3cccnc3)no2)cc1	-2	1	1	76*	0.2
O=C(OCn1nnc2ccccc2c1=O)c1ccco1	10	0.8	0.9	16	0.8
O=C(c1cc(-c2ccco2)on1)N1CCCc2ccccc21	-155	1.2	2.5*	20	0.8
O=[N+]([O-])c1cc(Cl)cc(/C=N\Nc2ccccn2)c1O	50*	1	0.5	54*	0.5
CCOC(=O)Nc1ccc2c(c1)N(C(=O)CCN1CCN(C)CC1)c1ccccc1S2	-18	1.5	1.2	0	1
CS(=O)(=O)N(CC(=O)N1CCCC1)c1cc(Cl)c(Cl)cc1Cl	45	1.5	0.5	90*	0.1
C=CCc1ccccc1OCC(O)CNC (centres undefined)	7	1	0.9	12	0.9
CCCNS(=O)(=O)c1ccc(CCC(=O)N2CCC(C)CC2)cc1	52*	1.2	0.5	82*	0.2
CCOc1ccc(CCN2C(=O)C3C4C=CC(C4)C3C2=O)cc1OCC (centres undefined)	9	1.1	0.9	53*	0.5
SMILES	CYP2C9 inh	PLAP activator	CYP2C9 act	CYP2C19 inhib	CYP2C19 act
CN(C)S(=O)(=O)c1cccc(-c2nnc(SCc3ccc4c(c3)OCCO4)o2)c1	92*	1.5	0.1	64*	0.4
COc1ccc(-c2nnc(SCc3c(C)noc3C)n2N)cc1OC	26	0.9	0.7	23	0.8
CCC(Sc1ncccc1C(=O)OC(C)C)C(=O)NCc1ccco1 (centres undefined)	50	0.9	0.5	55*	0.5
CC1Cc2nc(SCC(=O)NCc3ccco3)n(Cc3ccccc3)c(=O)c2S1 (centres undefined)	48	0.9	0.5	37	0.6
N#Cc1c(NC(=O)c2ccc(-c3ccccc3[N+](=O)[O-])o2)sc2c1CCCC2	99*	1.1	0	50	0.5
CCOC(=O)C1=C(C)NC(C)=C(C(=O)OCC)C1C(=O)OCC(=O)NC(C)C	85*	0.9	0.2	84*	0.2
CC(C)c1nc(N2CCOCC2)c(C#N)c2c1CCCC2	42	0.9	0.6	80*	0.2
Cc1cc(S(=O)(=O)NCCc2ccccc2)c(C)s1	47	0.9	0.5	32	0.7
Brc1cccc(-c2nnc3sc(CNC4CCCC4)cn23)c1	12	0.9	0.9	18	0.8
COc1ccc(S(=O)(=O)N2CCN(CC(=O)Nc3ccc(F)c(F)c3)CC2)cc1	-123	1.4	2.2*	70*	0.3
COc1ccc(Cl)cc1S(=O)(=O)N1CCN(Cc2ccc3c(c2)OCO3)CC1	30	1.4	0.7	74*	0.3
CCOC(=O)C1CCN(Cc2ccc(F)cc2F)CC1	22	1.2	0.8	37	0.6
COc1ccc(Nc2nc(N)nc(SCc3nnc(C)s3)n2)cc1	-2	0.8	1	-4	1
O=C(NC1CCC(NC(=O)C2CCCO2)CC1)C1CCCO1 (centres undefined)	-9	1.1	1.1	-10	1.1
COc1ccc(CN2CC(C(=O)N3CCOCC3)CC2=O)cc1 (centres undefined)	1	0.9	1	13	0.9
O=[N+]([O-])c1cc(Cl)ccc1Sc1cccc2cccnc12	2	0.8	1	25	0.8
CCC(C)NCCOCCOc1ccccc1-c1ccccc1 (centres undefined)	-9	1.3	1.1	35	0.6
CCSc1ncc(C#N)c(N)n1	11	0.9	0.9	3	1
COc1ccc(C(=O)/C=C/c2cccs2)c(OC(=O)c2cccc([N+](=O)[O-])c2)c1	50*	1	0.5	6	0.9
COc1ccc(C2CC(c3ccc(F)cc3)Nc3nc(N)nn32)cc1 (centres undefined)	-7	1.1	1.1	12	0.9
COc1ccc(-c2cc(CCCC(=O)N3CCN(c4ccc(OC)cc4)CC3)no2)cc1	71*	1.3	0.3	70*	0.3
NC(=O)Nc1ccc(Oc2c(F)c(F)c(F)c(F)c2F)cc1	31	0.8	0.7	30	0.7
O=C(C1CCCN(S(=O)(=O)c2cnc[nH]2)C1)N1CCN(c2ccc(Cl)cc2)CC1 (centres undefined)	65*	1.7	0.3	38	0.6
Cc1ccc(NCCC(=O)c2ccc(Cl)cc2)cc1C	5	0.9	1	59*	0.4
Cc1ccc(-c2nn(CCC#N)cc2C=C(C#N)C#N)cc1	-14	1	1.1	9	0.9
COc1ccccc1NC(=O)CCC(=O)Nc1ccccc1OC	-210	0.8	3.1*	7	0.9
